Assay results as given in PubChem BioAssay.
Active and inactive are the calls of the source.

Experiment: basal 3T3-L1 adipocyte mitochondrial potential changes, profiling panel, cell-based, JC-1 fluorescence, 3T3-L1 adipocytes, 24 h, 100 nL compound (AID 1168); further: test concentration not given here
Conditions: JC-1 mitochondrial fluorescence, higher = more signal, called active from +8 up or from −8 down

| Structure (SMILES) | z-score |
| --- | --- |
| CN(C)C(=O)[C@@]1(CCS(=O)(=O)c2ccccc2)N=C(c2ccc(OCCCO)cc2)O[C@H]1c1ccccc1CN=[N+]=[N-] | -0.264 (inactive) |
| Cc1ccc(S[C@]2(C(=O)NCc3ccccc3)CC(=O)N(C3Cc4ccccc4C3)[C@@H]2c2ccc(CO)cc2I)cc1 | 0.698 (inactive) |
| C=C(C)[C@@H]1CC=C(C(O)C2C=CC3C(=O)N(C4CCCCC4)C(=O)C3N2Nc2ccc(OC)cc2)CC1 (stereo partly specified) | -0.836 (inactive) |
| CC(C)(C)N1CC=CC23O[C@@H]4C=CCCOC(=O)C4[C@H]2C(=O)N(CCCO)[C@@H]3C1=O (stereo partly specified) | 0.514 (inactive) |
| CN(C)C(=O)[C@]1(Cc2ccccc2N=[N+]=[N-])N=C(c2ccc(OCCCO)cc2)O[C@@H]1c1ccccc1CN=[N+]=[N-] | -0.286 (inactive) |
| COC(=O)[C@@]1(Cc2ccc(OC)cc2)[C@H]2c3cc(C(=O)N4CCCC4)n(Cc4ccc(C)o4)c3C[C@H]2CN1C(=O)c1ccccc1 | 3.65 (inactive) |
| [N-]=[N+]=NCc1ccccc1C[C@]1(C(=O)NCCN2CCOCC2)N=C(c2ccc(OCCCO)cc2)O[C@H]1c1ccccc1 | 0.469 (inactive) |
| CCCCCCC#C[Si](O[C@H](c1ccccc1)c1cn(Cc2cccc(Cl)c2)nn1)(C(C)C)C(C)C | 0.169 (inactive) |
| COCCOC(=O)N1C(=O)[C@@]2(c3cc(C#CC4(O)CCCCCC4)ccc31)[C@H](C(=O)N1CCN(c3ncccn3)CC1)[C@H]1C(=O)O[C@H](c3ccccc3)[C@H](c3ccccc3)N1[C@@H]2c1ccc(O)cc1 | 0.799 (inactive) |
| COc1ccc(C(=O)Nc2ccc3c(c2)[C@]2(O[C@@H](CCO)[C@H]([Si](C)(C)c4ccc(OC)cc4)[C@H]2C)C(=O)N3Cc2ccccc2)cc1 | -0.0069 (inactive) |
| COc1ccc([Si](C)(C)[C@@H]2[C@@H](CCO)O[C@]3(C(=O)N(Cc4ccccc4)c4ccc(N5CCCCC5=O)cc43)[C@H]2C)cc1 | -0.258 (inactive) |
| C#CCNS(=O)(=O)N(C)C | 0.48 (inactive) |
| COCCCNC(=O)[C@]1(CCS(=O)(=O)c2ccccc2)N=C(c2ccc(OCCCO)cc2)O[C@@H]1c1ccccc1 | 0.0968 (inactive) |
| CC(=O)NCCCC[C@@H]1NC(=O)[C@@H]2C[C@H](C(=O)NCCCC[N+](C)(C)C)[C@H](c3cccc(OCCO)c3)N2C1=O | -0.0939 (inactive) |
| CCCC[C@@H](O)C1=C(COc2ccccc2)Cn2c(=O)n(-c3ccccc3)c(=O)n2[C@H]1CO | 0.334 (inactive) |
| C=CCOC(=O)[C@H]1[C@@H]2C(=O)O[C@@H](c3ccccc3)[C@@H](c3ccccc3)N2[C@@H](c2ccc(OCCOC(=O)[C@H]3C[C@H]4C(=O)N[C@@H](CCCCN(C)C)C(=O)N4[C@H]3c3ccc(O)cc3)cc2)[C@]12C(=O)Nc1ccccc12 | 0.665 (inactive) |
| C=CCNC(=O)[C@H]1[C@@H]2C(=O)O[C@@H](c3ccccc3)[C@@H](c3ccccc3)N2[C@@H](c2ccc(OCCO)cc2)[C@]12C(=O)N(C(=O)OCCOC)c1ccc(C#CC3=CCCCC3)cc12 | 2.06 (inactive) |
| COC(=O)[C@@]1(Cc2ccccc2)[C@H]2c3cc(C(=O)N4CCCC4)n(Cc4ccc(OC(F)(F)F)cc4)c3C[C@H]2CN1C(=O)c1ccccc1 | -1.42 (inactive) |

| Structure (SMILES) | z-score |
| --- | --- |
| COc1ccc([Si](C)(C)[C@H]2[C@H](CCn3cc(CCO)nn3)O[C@@]3(C(=O)N(Cc4cccc(N5C(=O)c6cccc7cccc5c67)c4)c4ccccc43)[C@@H]2C)cc1 | 2.9 (inactive) |
| COC(=O)[C@@]1(Cc2ccc(F)cc2)[C@H]2c3cc(C(=O)N4CCCC4)n(Cc4ccccc4)c3C[C@H]2CN1C(=O)c1ccccc1 | -0.76 (inactive) |
| CCC[C@@H]1C[C@@]1(CCC)[C@@H](NC(=O)c1ccco1)c1ccc(Cl)cc1 | -0.00207 (inactive) |
| C[C@@]1([C@@H](NC(=O)c2cccs2)c2ccc(-c3ccccc3)cc2)C[C@H]1C1CCCCC1 | 0.395 (inactive) |
| O=C1O[C@H](c2ccccc2)[C@H](c2ccccc2)N2[C@H]1[C@@H](C(=O)N1CCN(c3ncccn3)CC1)[C@]1(C(=O)Nc3ccc(C#CCCO)cc31)[C@H]2c1ccccc1OCCO | 0.488 (inactive) |
| C=C(COC)C(=O)CC[C@H](OC(=O)c1ccccc1-c1ccccc1C(=O)O)c1ccc(CO)o1 | -0.345 (inactive) |
| COCC(=C=CC[C@@H](O)c1ccccc1OCCO)C[C@@H](O)c1ccccn1 | -0.99 (inactive) |
| COC(=O)C(CC#Cc1ccc2c(c1)[C@]1(C(=O)N2)[C@H](c2ccc(OCCO)cc2)N2[C@H](c3ccccc3)[C@H](c3ccccc3)OC(=O)[C@H]2[C@@H]1C(=O)O)C(=O)OC | 0.222 (inactive) |
| COCCCNC(=O)[C@]1(Cc2ccccc2CN=[N+]=[N-])N=C(c2ccc(OCCCO)cc2)O[C@@H]1c1ccccc1CN=[N+]=[N-] | -0.907 (inactive) |
| C=C(C(=O)CC[C@H](OC(=O)c1cccnc1)c1ccc(OCCO)cc1)C(C)C | -0.00639 (inactive) |
| CC(C)CNC(=O)[C@@]1(C)c2ccccc2C(=O)N(Cc2ccccc2)[C@H]1c1ccc(CO)cc1 | -0.491 (inactive) |
| CC(C)(C)OC(=O)CC[C@]1(C(=O)O)COC(c2ccc(OCCCO)cc2)=N1 | -0.564 (inactive) |
| COc1ccc([Si](C)(C)[C@@H]2[C@@H](CC(=O)N(CCO)Cc3ccccc3)O[C@]3(C(=O)N(Cc4ccc(N5CCOC5=O)cc4)c4ccccc43)[C@H]2C)cc1 | 1.19 (inactive) |
| CCCCC=C[C@@H](NC(=O)CCc1ccccc1)c1ccccc1 | -0.775 (inactive) |
| C=C(/C(=C/C[C@@H](OC(=O)c1ccncc1)c1ccccc1OCCO)c1cnc2ccccc2c1)C(C)C | -0.19 (inactive) |
| C=C(CCCC)/C(=C/C[C@@H](OC(=O)c1ccncc1)c1ccccc1OCCO)c1cc(C(=O)OC)ccc1OC | -0.188 (inactive) |
| CC(C)N1C(=O)c2ccccc2[C@](C)(C(=O)O)[C@@H]1c1ccc(CO)cc1 | 0.597 (inactive) |
| COC(=O)[C@@]1(Cc2ccc(OC)cc2)[C@H]2c3cc(C(=O)N(C)C)n(Cc4cc(C)n(C)n4)c3C[C@H]2CN1C(=O)c1ccccc1 | -0.938 (inactive) |
